Measurements reported in PubChem BioAssay (NCI).
Where “and” joins values, the source holds several entries; their conditions need not be identical. Equal values may be shown once. The panel holds about 83,000 compounds, 20% with a hit somewhere; the sample as a whole holds those more often.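 A percent growth of 40 corresponds to 60% growth inhibition; 0 means no net growth; -100 means all cells died. Active threshold: below 10.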 Calls of active or inactive are those of the source.

The compounds below were run on HL-60(TB) leukemia (assay: NCI-60 one-dose screen, 48 h (100 = growth as untreated, 0 = no growth, -100 = all killed)). Settings: 10 µM unless noted.

| Compound | growth |
| --- | --- |
| Nc1nc(-c2ccccc2)nc(N)c1N=O | 18.8% (inactive) |
| CC[N+](CC)(CC(=O)Nc1c(C)cccc1C)Cc1ccccc1 | 79.6% (inactive) and 94.7% (inactive) |
| CCOc1ccc2[nH]c(=S)sc2c1 | 78.9% (inactive) |
| O=C(/C=C/c1ccc(F)cc1)c1ccc(Nc2nc(NCCO)nc(Nc3ccc(Cl)cc3)n2)cc1 | 98.6% (inactive) |
| CCOC(=O)C1=C(N)Oc2c(sc3c(CC)cccc23)C1c1ccc(F)cc1 (stereo not given) | 23.7% (inactive) |
| CS(=O)(=O)C1=CN(CCO)C(=O)N2CCCN=C12 | 109% (inactive) |
| Nc1cc(N)c2cccnc2c1O | 59.6% (inactive) |
| CN(C)c1ccc(Cc2ccc(N(C)C)cc2Cl)c(Cl)c1 | 5.92% (active) |
| COc1ccc(NS(=O)(=O)N2CCCCC2)cc1 | 115% (inactive) |
| CN(C)CCOC(=O)C(C)(C)C | 89.7% (inactive) |
| CCOC(=O)C(C#N)=C1CCN(C)CC1 | 113% (inactive) |
| Cn1cc(-c2csc(-c3ccc(Cl)cc3)n2)c2cccnc21 | 7.96% [100 µM] (active) |
| Fc1cc2c(cc1Cl)N(c1ncnc3ccc(-c4ccc5n[nH]nc5c4)cc13)CC2 | 69.3% (inactive) |
| CN([O-])c1nc(N(C)[O-])nc(N2CCOCC2)n1.CN([O-])c1nc(N(C)[OH2+])nc(N2CCOCC2)n1.[Fe+3] | 93.8% [100 µM] (inactive) |
| C=C1C(=O)O[C@H]2[C@H]1CC/C(COC(=O)CSCCSCC(=O)OC/C1=C/CC[C@@]3(C)O[C@H]3[C@H]3OC(=O)C(=C)[C@@H]3CC1)=C\CC[C@@]1(C)O[C@@H]21 | -58.8% (active) |
| CC(C)(C)n1cc(-c2ccnc(NCCNS(=O)(=O)c3cccc(F)c3)c2)c(-c2ccccc2)n1 | 73.5% (inactive) |
| COc1ccc(-c2cn(-c3cccc(C(=O)/C=C/c4ccc(O)c(OC)c4)c3)c(=O)[nH]2)cc1 | -2.62% (active) |
| O=C1C(=O)c2ccccc2C(O)=C1CC=C(Cl)Cl | 31.3% (inactive) and 44.6% (inactive) |
| Cc1cnc(N)nc1OCCNC(=O)c1cccc(-c2ccc(S(=O)(=O)Nc3ccc4c(c3)N(C(=O)C3CC3)CCC4)cc2)c1 | 43.3% (inactive) |
| CCCCCCCCCCCCCCCC[N+](C)(C)CCN(Cc1ccc(OC)cc1)c1ncccn1 | -52.7% (active) and -2.88% (active) |

| Compound | growth |
| --- | --- |
| CS(=O)(=O)c1ccc(-c2nc3cc(Cl)ccc3n2CC(=O)NO)cc1 | 91.9% (inactive) |
| O=C(c1ccccc1)[C@H]1[C@@H]2CCCN2[C@]2(C(=O)Nc3ccc(F)cc32)[C@]12C(=O)Nc1ccccc12 | 68.3% (inactive) |
| O=C(OCC1CCCO1)c1ccc([N+](=O)[O-])cc1 (stereo not given) | 102% (inactive) |
| CC(=O)Nc1nc(C)c(C(=O)NN)s1 | 117% (inactive) |
| CCCCCC(=O)N1c2ccccc2NC2=C(C(=O)CC(c3ccc(OC)c(OC)c3)C2)C1c1ccc(C(F)(F)F)cc1 (stereo not given) | 45.4% (inactive) |
| O=C(O)CNS(=O)(=O)c1ccc(OCCOc2ccc(S(=O)(=O)NCC(=O)O)cc2)cc1 | 98.7% (inactive) |
| O=C(c1c(F)ccc(NS(=O)(=O)N2CC[C@@H](F)C2)c1F)c1c[nH]c2ncc(-c3cnc(C4CC4)nc3)cc12 | 35.6% (inactive) |
| CN(C)c1ccc(N=Nc2ccccn2)c(O)c1 | -36.3% (active) |
| COc1cc(/C=N/NC(=O)Cn2c(-c3ccc(C)o3)nc3ccccc32)ccc1OCc1ccccc1 | 87.4% (inactive) |
| Cc1ccc(N=C2CSc3nnc(-c4csc5c4CCCC5)n3N2)cc1 | -25.4% (active) |
| Fc1cnccc1C1CC(c2ccc(N3CCNCC3)cc2)=NN1 (stereo not given) | 77.3% (inactive) |
| CC(C)Cc1ccc(C(C)C(=O)NCc2ccc(Cn3c(=O)sn(CCCI)c3=O)cc2)cc1 (stereo not given) | 74.9% (inactive) and -41.5% (active) |
| Clc1ccc(/C=N\N=c2\scc(-c3ccc(Cl)cc3)n2/N=C/c2ccc(Cl)cc2)cc1 | 84.5% (inactive) |
| COc1cc(-c2cc(-c3ccc(N(C)C)cc3)nc(N3CCC(O)CC3)c2C#N)cc(OC)c1OC | -23.6% (active) |
| O=c1[nH]cnc2c1ncn2C1OC(CO)C(O)C1O (stereo not given) | 97.1% (inactive) and 89.3% (inactive) and 101% (inactive) |
| O=c1nc2c(-c3nc4ccccc4s3)n[nH]n2c2sc3c(c12)CCCC3 | 99.4% (inactive) |
| COc1ccc(COC(C)=O)cc1 | 112% (inactive) |
| CCCCCCCCCCCCCCCCCCNC(=O)[C@H]1CSC(c2cccs2)N1 (stereo not given in full) | -67.5% (active) |
| Cc1nnc(-n2c(O)cc(=O)n(-c3ccccc3)c2=S)nc1/C=C/c1ccc(N(C)C)cc1 | 7.92% (active) |
| COc1ccc(C2C3=C(COC3=O)N(CCO)c3cc4c(cc32)CCC4)cc1 (stereo not given) | 4.72% (active) |
